PubChem BioAssay (EPA / NIEHS)
Records with an inconclusive call do not appear. A structure can be active in one record and inactive in another. Active and inactive are the calls of the source. The calls were made as follows: active = hit-call score of the fitted dose curve at least 0.9, where 1 is the maximum; inconclusive = response in the unintended direction; inactive = score below 0.9.

Experiments:
[1] = molecular target: bovine Estrogen Receptor (ER), ESR1 (gene 407238) (UniProt P49884); assay: NVS_NR_bER: NovaScreen (NVS) Nuclear Receptor Binding Assay for bovine Estrogen Receptor (ER) (AID 2283345);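 also: actives lower the bound radioligand count which means they displace the ER ligand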
Summary of the method: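 Cell-free radioligand binding with receptor from bovine uterine membranes, read by scintillation counting 18 h after dosing. Loss of specific binding was scored against DMSO; primary screen at 25 uM in duplicate, actives then run as concentration series.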

[2] = molecular target: chimpanzee Androgen Receptor (AR), AR (gene 747460) (UniProt O97775); assay: NVS_NR_cAR: NovaScreen (NVS) Nuclear Receptor Binding Assay for chimpanzee Androgen Receptor (AR) (AID 2283346);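 also: radioligand displacement from AR measured by scintillation counting in a cell-free assay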
Summary of the method: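 Cell-free radioligand displacement using receptor protein extracted from Sf9/Sf21 cells; bound radioligand measured by scintillation counting 72 hours after chemical dosing. Loss of signal versus DMSO baseline indicates binding; primary screen single-concentration in duplicate at 25 uM, actives followed in concentration series.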

[3] = molecular target: Estrogen receptor (Homo sapiens) (UniProt P03372); assay: NVS_NR_hER: NovaScreen (NVS) Nuclear Receptor Binding Assay for human Estrogen Receptor (ER) (AID 2283348)
Summary of the method: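 Radiodetection of ligand displacement in a lysate-based, cell-free format using MCF7 extracts, read at 18 hours. Duplicate 25 uM primary testing, then concentration series for actives.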

[4] = molecular target: Estrogen receptor (Homo sapiens) (UniProt P03372); assay: OT_ER_ERaERa_1440: Odyssey Thera (OT) 24-hour HEK293T Protein-Complementation Assay for Estrogen Receptor-alpha/-alpha Homodimer (AID 2283349);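 also: hits raise fluorescence above DMSO for agonists and antagonists alike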
Summary of the method: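 Stably transfected HEK293T; ERα LBD homodimer PCA. 24 h dosing, fluorescence intensity read, gain-of-signal vs DMSO.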

[5] = molecular target: Estrogen receptor (Homo sapiens) (UniProt P03372); assay: OT_ER_ERaERa_0480: Odyssey Thera (OT) 8-hour HEK293T Protein-Complementation Assay for Estrogen Receptor-alpha/-alpha Homodimer (AID 2283351);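 also: rise in fluorescence from reassembled reporter fragments on ERα LBD homodimer in nucleus or whole cell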
Summary of the method: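 Read-out: fluorescence intensity rise relative to DMSO, nuclear for agonists, nuclear plus cytoplasmic for antagonists. Construct is the ERα LBD (aa 310-547) homodimer fragment-complementation pair, stably expressed in HEK293T; exposure 8 h.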

[6] = molecular target: Estrogen receptor (Homo sapiens) + Estrogen receptor beta (Homo sapiens) (UniProt P03372+Q92731); assay: OT_ER_ERaERb_0480: Odyssey Thera (OT) 8-hour HEK293T Protein-Complementation Assay for Estrogen Receptor-alpha/-beta Heterodimer (AID 2283352)
Summary of the method: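 HEK293T protein-fragment complementation assay of ER-alpha/ER-beta LBD heterodimerisation, read 8 h after dosing. Mean nuclear/cytoplasmic fluorescence intensity measured by laser scanning cytometry; gain of signal fitted relative to DMSO.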

[7] = molecular target: Androgen Receptor/SRC-1 Co-activator, AR (gene 367) (UniProt P10275); assay: OT_AR_ARSRC1_0960: Odyssey Thera (OT) 16-hour HEK293T Protein-Complementation Assay for Androgen Receptor/SRC-1 Co-activator (AID 2283353);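 also: actives raise the signal above DMSO so potency reflects increased AR and SRC-1 complex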
Summary of the method: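 Readout: 488 nm nuclear-to-cytoplasmic fluorescence ratio from imaging of at least 400 cells per image, 16 h post-dose. Reporter is Venus YFP complementation between AR and SRC-1 fusions, stably expressed in HEK293T; activity scored upward relative to DMSO.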

[8] = molecular target: Androgen Receptor/SRC-1 Co-activator, AR (gene 367) (UniProt P10275); assay: OT_AR_ARSRC1_0480: Odyssey Thera (OT) 8-hour HEK293T Protein-Complementation Assay for Androgen Receptor/SRC-1 Co-activator (AID 2283354);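 also: hits raise the complementation signal above DMSO so AC50 marks enhancers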
Summary of the method: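 After 8 h dosing, stably expressing HEK293T cells with split-Venus AR/SRC-1 fusions were imaged (488, 635nm). The 488nm N/C ratio per image gave the endpoint, analysed in the positive direction against DMSO.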

[9] = tested on: NCBI gene 100848466; assay: NVS_NR_bPR: NovaScreen (NVS) Nuclear Receptor Binding Assay for bovine Progextron Receptor (PR) (AID 2283343)
Protocol: NVS_NR_bPR is a biochemical, single-readout assay that uses extracted gene-proteins from Bovine uterine membranes in a tissue-based cell-free assay. Measurements were taken 18 hours after chemical dosing in a 96-well plate.NVS_NR_bPR is one of one assay component(s) measured or calculated from the NVS_NR_bPR assay. It is designed to make measurements of radioligand binding, a form of binding reporter, as detected with scintillation counting signals by Lysate-based radiodetection technology.Data from the assay component NVS_NR_bPR was analyzed into 1 assay endpoint. This assay endpoint, NVS_NR_bPR, was analyzed in the positive analysis fitting direction relative to DMSO as the negative control and baseline of activity. Using a type of binding reporter, loss-of-signal activity can be used to understand changes in the binding as they relate to the gene PGR. Furthermore, this assay endpoint can be referred to as a primary readout, because the performed assay has only produced 1 assay endpoint. To generalize the intended target to other relatable targets, this assay endpoint is annotated to the nuclear receptor intended target family, where the subfamily is steroidal.
Binding assays used specific radioligands (tritiated, iodinated) with non-radioactive competitive displacement ligands in agonist or antagonist protocols (as indicated) and various reference compounds and inhibitors to titrate specific binding to receptors and transporters. Most enzyme assays (CYPs, kinases, phosphatases, proteases, HDACs) used recombinant protein and specific substrates (fluorescence mostly, some colorimetric and radioactive) and inhibitors, followed by a biochemical separation of substrate and product. All assays for the biochemical HTS were initially run in duplicate at a single concentration (10 uM for CYP450 assays and 25 uM for all others). […] Each assay was run with positive and negative controls, and concurrent controls on every plate. […]

[10] = molecular target: human Constitutive Androstane Receptor (CAR), NR1I3 (gene 9970) (UniProt Q14994); assay: NVS_NR_hCAR_Antagonist: NovaScreen (NVS) Nuclear Receptor Binding Assay for human Constitutive Androstane Receptor Antagonism (CAR) (AID 2283344)
Summary of the method: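 Single 25 uM duplicate primary screen, with concentration-series follow-up on actives. Cell-free binding format run in antagonist mode, TR-FRET signal taken 1 h post-dose; activity is signal loss relative to DMSO.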

Chain of Androgen Receptor/SRC-1 Co-activator, AR (gene 367) (P10275 whole entry, looked up, the tested form may be a part): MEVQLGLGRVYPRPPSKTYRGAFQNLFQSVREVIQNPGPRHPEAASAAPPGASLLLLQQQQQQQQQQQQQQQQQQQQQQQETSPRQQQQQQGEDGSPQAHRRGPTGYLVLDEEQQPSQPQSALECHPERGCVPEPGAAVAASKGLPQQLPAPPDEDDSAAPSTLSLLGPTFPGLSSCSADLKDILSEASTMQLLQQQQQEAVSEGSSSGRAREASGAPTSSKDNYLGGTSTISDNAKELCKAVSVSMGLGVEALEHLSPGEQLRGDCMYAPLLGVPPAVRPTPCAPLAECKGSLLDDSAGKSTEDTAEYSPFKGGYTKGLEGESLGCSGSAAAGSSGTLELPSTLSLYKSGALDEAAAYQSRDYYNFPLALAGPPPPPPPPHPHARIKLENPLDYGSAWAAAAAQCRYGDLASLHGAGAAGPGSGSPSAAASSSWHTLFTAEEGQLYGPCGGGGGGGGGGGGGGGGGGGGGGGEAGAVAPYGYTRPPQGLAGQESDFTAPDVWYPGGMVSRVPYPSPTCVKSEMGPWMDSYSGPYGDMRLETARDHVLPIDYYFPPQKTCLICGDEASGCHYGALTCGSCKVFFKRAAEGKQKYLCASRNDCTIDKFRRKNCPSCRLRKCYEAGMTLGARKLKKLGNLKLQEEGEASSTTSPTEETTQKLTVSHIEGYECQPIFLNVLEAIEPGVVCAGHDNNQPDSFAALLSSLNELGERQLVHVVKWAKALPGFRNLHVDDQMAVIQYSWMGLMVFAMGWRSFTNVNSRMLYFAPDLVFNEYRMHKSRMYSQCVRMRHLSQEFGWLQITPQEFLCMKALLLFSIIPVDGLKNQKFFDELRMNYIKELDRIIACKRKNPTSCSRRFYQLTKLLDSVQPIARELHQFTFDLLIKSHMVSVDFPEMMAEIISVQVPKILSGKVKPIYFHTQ
Chain of bovine Estrogen Receptor (ER), ESR1 (gene 407238) (P49884 whole entry, looked up): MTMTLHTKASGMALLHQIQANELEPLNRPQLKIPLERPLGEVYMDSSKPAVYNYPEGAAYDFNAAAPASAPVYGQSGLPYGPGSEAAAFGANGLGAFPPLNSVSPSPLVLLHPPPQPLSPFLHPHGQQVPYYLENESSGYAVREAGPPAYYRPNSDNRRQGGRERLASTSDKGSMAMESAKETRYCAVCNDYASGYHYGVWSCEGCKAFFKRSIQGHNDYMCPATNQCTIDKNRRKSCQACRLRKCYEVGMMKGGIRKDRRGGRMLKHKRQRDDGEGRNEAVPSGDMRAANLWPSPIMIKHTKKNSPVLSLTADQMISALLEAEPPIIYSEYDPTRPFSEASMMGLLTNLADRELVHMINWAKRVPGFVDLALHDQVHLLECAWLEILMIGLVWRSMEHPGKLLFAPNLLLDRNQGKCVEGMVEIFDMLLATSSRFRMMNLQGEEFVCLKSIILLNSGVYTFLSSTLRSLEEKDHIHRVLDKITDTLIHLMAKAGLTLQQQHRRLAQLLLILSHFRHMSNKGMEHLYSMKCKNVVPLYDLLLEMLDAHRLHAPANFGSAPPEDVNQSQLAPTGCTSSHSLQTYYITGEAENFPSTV
Chain of Estrogen receptor (Homo sapiens) (P03372 whole entry, looked up, the tested form may be a part): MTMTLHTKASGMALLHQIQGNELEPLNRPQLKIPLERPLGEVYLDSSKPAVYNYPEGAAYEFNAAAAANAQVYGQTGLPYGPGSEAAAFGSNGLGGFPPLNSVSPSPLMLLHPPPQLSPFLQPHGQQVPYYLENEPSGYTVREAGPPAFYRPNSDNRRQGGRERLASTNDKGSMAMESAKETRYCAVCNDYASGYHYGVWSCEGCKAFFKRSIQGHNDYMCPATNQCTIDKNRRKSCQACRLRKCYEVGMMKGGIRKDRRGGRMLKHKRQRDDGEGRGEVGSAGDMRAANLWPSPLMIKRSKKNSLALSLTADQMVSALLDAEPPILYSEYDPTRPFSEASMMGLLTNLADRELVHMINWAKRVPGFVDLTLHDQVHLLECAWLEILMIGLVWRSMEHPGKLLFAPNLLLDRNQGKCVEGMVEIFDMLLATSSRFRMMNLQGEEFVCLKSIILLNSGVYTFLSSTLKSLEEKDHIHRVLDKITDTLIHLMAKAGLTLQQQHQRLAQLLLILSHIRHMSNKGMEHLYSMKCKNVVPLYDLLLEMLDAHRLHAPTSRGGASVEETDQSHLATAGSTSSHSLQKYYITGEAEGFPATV
Chain of Estrogen receptor (Homo sapiens) + Estrogen receptor beta (Homo sapiens) (P03372 whole entry, looked up, the tested form may be a part): as above
Chain of Estrogen receptor (Homo sapiens) + Estrogen receptor beta (Homo sapiens) (Q92731 whole entry, looked up, the tested form may be a part): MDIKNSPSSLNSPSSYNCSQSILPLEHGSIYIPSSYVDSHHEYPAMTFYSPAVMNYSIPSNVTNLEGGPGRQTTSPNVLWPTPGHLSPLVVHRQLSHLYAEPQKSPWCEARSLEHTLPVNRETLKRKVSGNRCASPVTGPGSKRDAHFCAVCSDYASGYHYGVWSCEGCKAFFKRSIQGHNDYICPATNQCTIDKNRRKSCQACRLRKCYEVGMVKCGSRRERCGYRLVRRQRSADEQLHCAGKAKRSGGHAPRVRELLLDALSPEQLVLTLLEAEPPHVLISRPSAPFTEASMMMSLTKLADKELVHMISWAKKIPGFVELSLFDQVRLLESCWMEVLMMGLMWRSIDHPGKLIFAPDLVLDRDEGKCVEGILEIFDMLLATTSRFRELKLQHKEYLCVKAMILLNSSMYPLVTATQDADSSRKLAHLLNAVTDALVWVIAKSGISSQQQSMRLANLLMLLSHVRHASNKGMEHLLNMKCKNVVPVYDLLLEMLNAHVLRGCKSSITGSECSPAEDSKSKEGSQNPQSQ
Chain of chimpanzee Androgen Receptor (AR), AR (gene 747460) (O97775 whole entry, looked up): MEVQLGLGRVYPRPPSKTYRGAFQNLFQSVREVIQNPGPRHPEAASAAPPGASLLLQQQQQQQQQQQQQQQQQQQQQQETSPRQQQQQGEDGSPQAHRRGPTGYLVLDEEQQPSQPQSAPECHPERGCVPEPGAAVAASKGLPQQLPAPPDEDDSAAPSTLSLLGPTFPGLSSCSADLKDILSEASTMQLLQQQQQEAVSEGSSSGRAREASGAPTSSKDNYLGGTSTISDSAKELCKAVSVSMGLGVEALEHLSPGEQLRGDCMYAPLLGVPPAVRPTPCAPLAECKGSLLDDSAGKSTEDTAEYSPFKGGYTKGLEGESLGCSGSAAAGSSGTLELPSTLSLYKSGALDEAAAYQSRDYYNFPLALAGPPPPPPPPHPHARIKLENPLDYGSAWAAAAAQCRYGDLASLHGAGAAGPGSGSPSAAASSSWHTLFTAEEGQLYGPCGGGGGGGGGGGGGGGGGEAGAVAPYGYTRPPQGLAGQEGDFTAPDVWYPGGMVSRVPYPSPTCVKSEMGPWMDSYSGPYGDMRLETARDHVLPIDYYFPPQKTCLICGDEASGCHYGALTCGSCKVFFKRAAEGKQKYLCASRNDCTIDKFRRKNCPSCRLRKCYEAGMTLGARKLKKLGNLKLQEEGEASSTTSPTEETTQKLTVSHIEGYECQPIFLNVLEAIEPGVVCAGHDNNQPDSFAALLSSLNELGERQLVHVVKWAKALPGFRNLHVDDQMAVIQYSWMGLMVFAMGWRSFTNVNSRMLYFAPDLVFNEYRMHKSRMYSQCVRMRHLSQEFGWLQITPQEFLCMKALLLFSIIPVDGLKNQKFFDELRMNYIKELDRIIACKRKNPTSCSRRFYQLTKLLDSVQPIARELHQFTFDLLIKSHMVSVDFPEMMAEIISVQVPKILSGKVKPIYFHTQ
Chain of human Constitutive Androstane Receptor (CAR), NR1I3 (gene 9970) (Q14994 whole entry, looked up): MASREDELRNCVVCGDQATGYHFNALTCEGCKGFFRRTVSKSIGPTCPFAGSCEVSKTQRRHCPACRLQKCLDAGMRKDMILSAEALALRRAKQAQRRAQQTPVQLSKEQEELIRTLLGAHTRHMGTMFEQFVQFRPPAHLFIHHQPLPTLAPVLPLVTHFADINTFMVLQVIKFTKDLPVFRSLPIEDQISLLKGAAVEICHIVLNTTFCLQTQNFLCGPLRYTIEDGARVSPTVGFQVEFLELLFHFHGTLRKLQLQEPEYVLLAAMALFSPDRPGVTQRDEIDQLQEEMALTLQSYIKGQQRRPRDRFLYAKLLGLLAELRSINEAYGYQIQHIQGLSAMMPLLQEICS

Cc1cc(O)c2c(c1)C(=O)c1cc(O)cc(O)c1C2=O
outcome [1]: inactive

CC/C=C\CCCCCCCCCCOC(C)=O
outcome [1]: inactive

CC1(C)CC(=O)CC(C)(C)N1
outcome [1]: inactive | outcome [2]: inactive

CCCCCCOc1ccc(O)cc1
outcome [1]: inactive | AC50 [3]: 12 µM (active) | AC50 [4]: 13.6 µM (active) | AC50 [5]: 18.3 µM (active) | AC50 [6]: 12 µM (active) | AC50 [7]: 75.1 µM (active) | AC50 [8]: 78.3 µM (active)

CCC(C)(C)C1CCC(=O)CC1
AC50 [1]: 4.52 µM (active) | AC50 [3]: 0.983 µM (active) | outcome [4]: inactive | outcome [7]: inactive | outcome [8]: inactive

CC(O)CN (stereo not drawn)
outcome [1]: inactive | outcome [3]: inactive | outcome [4]: inactive | outcome [6]: inactive

CC(C)(C)c1ccc(S)cc1
AC50 [1]: 0.551 µM (active) | AC50 [3]: 0.283 µM (active) | outcome [4]: inactive | outcome [5]: inactive

CCCCCCCCCOS(=O)(=O)O
outcome [1]: inactive | AC50 [3]: 11.1 µM (active) | outcome [4]: inactive | outcome [5]: inactive | outcome [6]: inactive

CCC(C)(C)c1cc(O)c(C(C)(C)CC)cc1O
outcome [1]: inactive | outcome [3]: inactive

CC(=O)C1C(=O)C=C(C)OC1=O (stereo not drawn)
outcome [1]: inactive | outcome [3]: inactive | outcome [4]: inactive | outcome [5]: inactive | outcome [6]: inactive

CC(=O)OC(C)(C)C1CC=C(C)CC1 (stereo not drawn)
outcome [1]: inactive | outcome [4]: inactive

O=C(c1ccc(OCCN2CCCCC2)cc1)c1c(-c2ccc(O)cc2)sc2cc(O)ccc12
outcome [9]: inactive | AC50 [10]: 38.5 µM (active) | AC50 [2]: 25 µM (active) | outcome [2]: inactive

CCCCCCCCOC(=O)c1ccc(O)cc1
outcome [1]: inactive | AC50 [3]: 2.7 µM (active) | AC50 [4]: 32.8 µM (active) | AC50 [6]: 10.1 µM (active)

CCOCC(C)O (stereo not drawn)
outcome [1]: inactive | outcome [3]: inactive | outcome [4]: inactive | outcome [6]: inactive

CCCCCCCCCCCCOCCOS(=O)(=O)O
outcome [1]: inactive | AC50 [3]: 22.8 µM (active) | outcome [4]: inactive
